Experimental data taken from PubChem BioAssay (EPA / NIEHS).
Several values for one entry are separate records, joined by “and”; a condition that tells them apart may be missing. Identical values can stand only once. Results filed as inconclusive are left out. Activity calls are given as the source filed them. Rule for the calls, unless noted: active = hit-call score of the fitted dose curve at least 0.9, where 1 is the maximum; inconclusive = response in the unintended direction; inactive = score below 0.9.

Key:
[1] = CEETOX_H295R_ANDR: CeeTox H295R High-throughput Steroidogenesis Assay for Androstenedione (ANDR) (AID 2283436; active = hit-call score of the fitted dose curve at least 0.9, where 1 is the maximum; inactive = score below 0.9); details: actives raise or lower the signal
Summary of the method: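 48 h chemical exposure, H295R cells, DMEM/F12 + ITS+ and Nu-Serum. Medium androstenedione: MTBE extraction, C18 reverse-phase HPLC, ESI+ MS/MS. Fit bidirectional vs DMSO; MTT viability in same wells.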

[2] = CEETOX_H295R_CORTIC: CeeTox H295R High-throughput Steroidogenesis Assay for Corticosterone (CORTIC) (AID 2283437; active = hit-call score of the fitted dose curve at least 0.9, where 1 is the maximum; inactive = score below 0.9;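 note: corticosterone secreted into medium quantified by mass spectrometry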;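 for AC50: human H295R adrenal cells prestimulated with forskolin before chemical exposure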); details: actives raise or lower the signal
Procedure: (§1) CEETOX_H295R is a cell-based, multiplexed-readout assay that uses H295R, a human adrenal gland cell line, with measurements taken at 48 hours after chemical dosing in a 96-well plate.CEETOX_H295R_CORTIC is one of 23 assay component(s) measured or calculated from the CEETOX_H295R assay. It is designed to make measurements of hormone induction, a form of inducible reporter, as detected with absorbance signals by HPLC-MS-MS technology.Data from the assay component CEETOX_H295R_CORTIC was analyzed into 1 assay endpoint. This assay endpoint, CEETOX_H295R_CORTIC, was analyzed with bidirectional fitting relative to DMSO as the negative control and baseline of activity. Using a type of inducible reporter, gain or loss-of-signal activity using HPLC-MS-MS was used to understand synthesis of Corticosterone in H295R cell line at 48hr of chemical exposure. To generalize the intended target to other relatable targets, this assay endpoint is annotated to the steroid hormone intended target family, where the subfamily is glucocorticoids.
Cell culture and media preparation procedures were conducted in accordance with OECD Test No. 456 guidelines, with minor modifications. H295R cells (ATCC CRL-2128) were expanded for 5 passages and frozen in batches in liquid nitrogen. Prior to the steroidogenesis assay, H295R cells were thawed and passed at least 4 times. The maximum passage was 10. Cells were maintained in a 1:1 mixture of DMEM/F12 supplemented with 5ml/L ITS+ Premix (BD Bioscience) and 12.5 ml/L Nu-Serum (BD Bioscience). After seeding cells into 96-well plates at 50-60% confluency, cells were allowed to adhere overnight. Prior to chemical testing, culture medium was replaced with 175 uL medium containing 10 uM forskolin to stimulate steroidogenesis for 48 hours. Following prestimulation, forskolin medium was replaced with medium containing test chemical solubilized in DMSO (ensuring a final concentration of 0.1% DMSO). Test chemicals were incubated for 48 hours, then the medium was removed and split into 2 vials containing approximately 75uL each, and stored at -80 C prior to hormone analysis. For steroid quantification, media samples were shipped to OpAns, LLC (Durham, NC) on dry ice, and samples were thawed to room temperature prior to liquid-liquid extraction. Steroid hormones were extracted from media samples using methyl tertbutyl ether (MTBE). An extra derivatization with dansyl chloride was included for estrogen (estrone and estradiol) detection only. Steroid hormones were separated by HPLC, eluted using a reverse phase C18 gradient with electrospray positive ionization, followed by quantification by tandem mass spectrometry (MS/MS). Data were acquired on a MassHunter Workstation Acquisition version B03.01 (Agilent Technologies, Inc.) and processed using MassHunter Quantitative Analysis for QQQ. Accuracy was determined for each hormone analyte from 3 standards to determine upper and lower limits of quantification (ULOQ and LLOQ, respectively) using a 7-point standard curve. Precision and accuracy of the extraction and quantification methods were calculated as the percent relative standard deviation (%RSD) of the spiked standards and percent spiked standard recovered, respectively. […] Test medium was removed following chemical exposure, and cell viability was evaluated in the same wells by MTT. MTT procedures were as follows: after removal of test medium, 500 uL of 0.5 mg/ml of 3-[4,5-dimethylthiazol-2-y]2,5-diphenyltetrazoliumbromide solution was added to the cells. Following a 4-hour incubation at 37 C and 5% CO2 to allow formazan-crystal formation, the MTT solution was removed and blue formazan salt crystals were solubilized using 500uL anhydrous isopropanol with shaking for 20 minutes. Absorbance was read at 570 and 650nm using a Packard Fusion microplate reader. Background correction of absorbance units was used to determine percent change relative to controls. […]

[3] = CEETOX_H295R_CORTISOL: CeeTox H295R High-throughput Steroidogenesis Assay for Cortisol (AID 2283438; active = hit-call score of the fitted dose curve at least 0.9, where 1 is the maximum; inactive = score below 0.9;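 note: cortisol secreted into medium quantified by LC-MS/MS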); details: actives raise or lower the signal
Summary of the method: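 Cortisol measured by HPLC-MS/MS after MTBE extraction of medium from H295R cells exposed 48 h to chemical (0.1% DMSO), following 48 h prestimulation with 10 uM forskolin. Viability assessed by MTT in the same wells.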

[4] = CEETOX_H295R_DOC: CeeTox H295R High-throughput Steroidogenesis Assay for DOC (AID 2283439; active = hit-call score of the fitted dose curve at least 0.9, where 1 is the maximum; inactive = score below 0.9); details: actives raise or lower the signal
Summary of the method: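 11-Deoxycorticosterone quantified in medium by MTBE extraction and HPLC-MS/MS after 48 h chemical exposure (0.1% DMSO) of forskolin-primed (10 uM, 48 h) H295R cells. Same-well MTT viability; data fitted bidirectionally against DMSO.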

[5] = CEETOX_H295R_ESTRADIOL: CeeTox H295R High-throughput Steroidogenesis Assay for Estradiol (AID 2283440; active = hit-call score of the fitted dose curve at least 0.9, where 1 is the maximum; inactive = score below 0.9;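 note: estradiol secreted into medium quantified by LC-MS/MS after dansyl derivatisation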); details: actives raise or lower the signal
Summary of the method: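 H295R cells pre-stimulated 48 h with 10 uM forskolin, then exposed 48 h to chemical in 0.1% DMSO. Medium estradiol quantified by MTBE extraction, dansyl derivatisation and HPLC-MS/MS; bidirectional fit versus DMSO; MTT viability required >/=70%.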

[6] = CEETOX_H295R_ESTRONE: CeeTox H295R High-throughput Steroidogenesis Assay for Estrone (AID 2283441; active = hit-call score of the fitted dose curve at least 0.9, where 1 is the maximum; inactive = score below 0.9;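 note: estrone secreted into medium measured by LC-MS/MS after dansyl derivatization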); details: actives raise or lower the signal
Procedure: as §1, with “plate.CEETOX_H295R_ESTRONE” for “plate.CEETOX_H295R_CORTIC”, “CEETOX_H295R_ESTRONE” for “CEETOX_H295R_CORTIC”, “CEETOX_H295R_ESTRONE,” for “CEETOX_H295R_CORTIC,”, “Estrone” for “Corticosterone”, “estrogens.” for “glucocorticoids.”
Cell culture and media preparation procedures were conducted in accordance with OECD Test No. 456 guidelines, with minor modifications. H295R cells (ATCC CRL-2128) were expanded for 5 passages and frozen in batches in liquid nitrogen. Prior to the steroidogenesis assay, H295R cells were thawed and passed at least 4 times. The maximum passage was 10. […] After seeding cells into 96-well plates at 50-60% confluency, cells were allowed to adhere overnight. Prior to chemical testing, culture medium was replaced with 175 uL medium containing 10 uM forskolin to stimulate steroidogenesis for 48 hours. Following prestimulation, forskolin medium was replaced with medium containing test chemical solubilized in DMSO (ensuring a final concentration of 0.1% DMSO). Test chemicals were incubated for 48 hours, then the medium was removed and split into 2 vials containing approximately 75uL each, and stored at -80 C prior to hormone analysis. For steroid quantification, media samples were shipped to OpAns, LLC (Durham, NC) on dry ice, and samples were thawed to room temperature prior to liquid-liquid extraction. Steroid hormones were extracted from media samples using methyl tertbutyl ether (MTBE). […] Steroid hormones were separated by HPLC, eluted using a reverse phase C18 gradient with electrospray positive ionization, followed by quantification by tandem mass spectrometry (MS/MS). Data were acquired on a MassHunter Workstation Acquisition version B03.01 (Agilent Technologies, Inc.) and processed using MassHunter Quantitative Analysis for QQQ. Accuracy was determined for each hormone analyte from 3 standards to determine upper and lower limits of quantification (ULOQ and LLOQ, respectively) using a 7-point standard curve. Precision and accuracy of the extraction and quantification methods were calculated as the percent relative standard deviation (%RSD) of the spiked standards and percent spiked standard recovered, respectively. The goal was to achieve 100% accuracy (i.e., recover all spiked-in standard at quantification with minimal loss during run time) and good precision (i.e., have %RSD <15% to ensure reproducibility). Test medium was removed following chemical exposure, and cell viability was evaluated in the same wells by MTT. […] Absorbance was read at 570 and 650nm using a Packard Fusion microplate reader. Background correction of absorbance units was used to determine percent change relative to controls. […]

[7] = CEETOX_H295R_PROG: CeeTox H295R High-throughput Steroidogenesis Assay for Progesterone (PROG) (AID 2283442; active = hit-call score of the fitted dose curve at least 0.9, where 1 is the maximum; inactive = score below 0.9;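 for AC50: human H295R adrenal cells primed with 10 µM forskolin before dosing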); details: actives raise or lower the signal
Summary of the method: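 H295R adrenal cells prestimulated 48 h with 10 uM forskolin, then exposed 48 h to test chemical in 0.1% DMSO. Progesterone in medium quantified by HPLC-MS/MS after MTBE extraction; viability checked by MTT in same wells.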

[8] = CEETOX_H295R_TESTO: CeeTox H295R High-throughput Steroidogenesis Assay for Testosterone (TESTO) (AID 2283457; active = hit-call score of the fitted dose curve at least 0.9, where 1 is the maximum; inactive = score below 0.9;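 for AC50: cells exposed to chemicals for 48 h before medium collection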); details: actives raise or lower the signal
Summary of the method: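 H295R adrenal cells, passage ≤10, exposed to chemicals for 48 h. Testosterone in medium measured by MTBE extraction and HPLC-MS/MS against a 7-point standard curve. Bidirectional fit versus DMSO; MTT viability checked in the same wells.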

[9] = ATG_XTT_Cytotoxicity: Cytotoxicity Assessment in the Attagene TRANS-FACTORIAL HepG2 Assay (AID 2283584);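 for AC50: XTT signal for cell number as viability in transfected HepG2 cells; cells exposed to compound for 24 h before reading; active means loss of viability signal versus DMSO baseline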
Summary of the method: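 HepG2 cells transiently transfected with GAL4-UAS multiple reporter units, dosed 24 h; cytotoxicity read by XTT as loss of signal versus DMSO baseline.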

[10] = TOX21_p53_BLA_p2_viability: Viability Assessment in the Tox21 HCT-116 p53 Agonism Beta-lactamase Assay, Phase 2 (AID 2283591);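 note: compound exposure lasted 16 h at 37 °C; actives lower the ATP signal meaning cytotoxicity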
Summary of the method: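 HCT116 p53-bla cells, 4000/well, dosed after 5 h plating (217-fold dilution of DMSO stocks) and incubated 16 h at 37C. Viability taken as cellular ATP by CellTiter-Glo luminescence after 30 min RT; signal loss marks cytotoxicity.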

CC(=O)Nc1ccc(N=Nc2cc(C)ccc2O)cc1
AC50 [1]: 25 µM (active)
AC50 [2]: 25 µM (active)
outcome [3]: inactive
outcome [4]: inactive
outcome [5]: inactive
outcome [6]: inactive
AC50 [7]: 20.9 µM (active)
AC50 [8]: 31.5 µM (active)
outcome [9]: inactive

CC(C)=CCCC(C)CCOC(=O)C(C)C (configuration not stated)
outcome [9]: inactive

Cc1cccc(N(C)C)c1
outcome [1]: inactive
outcome [2]: inactive
outcome [3]: inactive
outcome [4]: inactive
outcome [5]: inactive
outcome [6]: inactive
outcome [7]: inactive
outcome [8]: inactive
outcome [9]: inactive

COC(=O)C1CCC(C(=O)OC)CC1 (configuration not stated)
outcome [9]: inactive

COC(OC(C)=O)c1ccccc1 (configuration not stated)
outcome [9]: inactive

CC(C)OC(=O)c1ccccc1C(=O)OC(C)C
outcome [9]: inactive

CC(C)(C)c1ccc(OC2CCCCC2O)cc1 (configuration not stated)
outcome [9]: inactive

CCCCC(CC)COP(=O)(O)OCC(CC)CCCC (configuration not stated)
AC50 [9]: 146 µM (active)

CCc1c(Br)c(Br)c(Br)c(Br)c1Br
outcome [9]: inactive

CC(Cc1ccc(O)c(O)c1)C(C)Cc1ccc(O)c(O)c1 (configuration not stated)
AC50 [2]: 12.7 µM (active)
AC50 [3]: 78.3 µM (active)
AC50 [4]: 11.7 µM (active)
outcome [5]: inactive
outcome [6]: inactive
AC50 [7]: 13.9 µM (active)
outcome [9]: inactive
AC50 [10]: 63.6 µM (active)

CCCCOCCOCCOC(=O)CCCCC(=O)OCCOCCOCCCC
outcome [9]: inactive

C#C[C@]1(O)CC[C@H]2[C@@H]3CCc4cc(OC)ccc4[C@H]3CC[C@@]21C
outcome [3]: inactive
outcome [4]: inactive
AC50 [7]: 3.58 µM (active)
outcome [9]: inactive
outcome [10]: inactive

CC/C=C\CCOC(=O)c1ccccc1
outcome [9]: inactive

CCCCCCOC(=O)c1ccccc1O
outcome [9]: inactive

CO[Si](OC)(c1ccccc1)c1ccccc1
outcome [9]: inactive

CCN(Cc1cccc(S(=O)(=O)O)c1)c1ccc(C(=C2C=CC(=[N+](CC)Cc3cccc(S(=O)(=O)O)c3)C=C2)c2ccc(O)cc2S(=O)(=O)[O-])cc1
outcome [9]: inactive

CS(C)(=O)=O
outcome [9]: inactive

c1ccc(-c2ccccc2-c2ccccc2)cc1
outcome [9]: inactive

CCCCCCC(C)OC(=O)CCCCC(=O)OC(C)CCCCCC (configuration not stated)
outcome [9]: inactive

C=CC/C=C/C/C=C/C/C=C/C
outcome [9]: inactive

c1ccc(B(c2ccccc2)c2ccccc2)cc1
outcome [2]: inactive
outcome [3]: inactive
AC50 [4]: 8.03 µM (active)
AC50 [7]: 12.6 µM (active)
outcome [9]: inactive
outcome [10]: inactive

CCCCCCS
outcome [1]: inactive
outcome [2]: inactive
outcome [3]: inactive
outcome [4]: inactive
outcome [5]: inactive
outcome [6]: inactive
outcome [7]: inactive
outcome [8]: inactive
outcome [9]: inactive

Nc1ccc(Oc2cccc(Oc3ccc(N)cc3)c2)cc1
AC50 [2]: 2.84 µM (active)
AC50 [3]: 3.6 µM (active)
outcome [4]: inactive
outcome [5]: inactive
outcome [6]: inactive
AC50 [7]: 3.9 µM (active)
outcome [9]: inactive

CC(C)c1ccccc1N
outcome [9]: inactive

CCCCNc1ccccc1
outcome [9]: inactive
outcome [10]: inactive

CCCCCCOC(=O)c1ccccc1
outcome [9]: inactive
outcome [10]: inactive

O=C(C=Cc1ccccc1)OCC=Cc1ccccc1
outcome [9]: inactive
outcome [10]: inactive

OC[C@@H](O)[C@@H](O)[C@H](O)[C@@H](O)CO
outcome [9]: inactive
outcome [10]: inactive

CCCCCC=O
outcome [9]: inactive
outcome [10]: inactive

CC(CCl)OP(=O)(OC(C)CCl)OC(C)CCl (configuration not stated)
outcome [9]: inactive
outcome [10]: inactive

C1COCCN1
outcome [9]: inactive
outcome [10]: inactive

CCCCOc1ccc(N)cc1
outcome [10]: inactive

CC/C=C\CCOC(C)=O
outcome [9]: inactive
outcome [10]: inactive

Cc1cc(C)cc(O)c1
outcome [9]: inactive
outcome [10]: inactive

O=C(OCCOCCOCCOC(=O)c1ccccc1)c1ccccc1
outcome [9]: inactive
outcome [10]: inactive

CCCCCCCOC(=O)c1ccccc1C(=O)OCCCCCCC
outcome [9]: inactive

O=S(=O)(O)c1ccc2ccccc2c1
outcome [9]: inactive
outcome [10]: inactive

Nc1ccc([N+](=O)[O-])cc1O
outcome [9]: inactive
outcome [10]: inactive

CCc1ccc(C(c2ccc(CC)cc2)C(Cl)Cl)cc1
outcome [10]: inactive

CNC(=S)NC
outcome [9]: inactive
outcome [10]: inactive

C(=C(c1ccccc1)c1ccccc1)c1ccccc1
outcome [9]: inactive
outcome [10]: inactive

Cc1ccc(S(=O)(=O)NCl)cc1
outcome [9]: inactive
outcome [10]: inactive

Nc1cc(Cl)c(N)c(Cl)c1
outcome [9]: inactive
outcome [10]: inactive

CCCCCCCCCCCCCCCC[N+](C)(C)Cc1ccccc1
outcome [9]: inactive
AC50 [10]: 42.5 µM (active) and 23 µM (active)

CCN(CC)c1ccc2c(C)cc(=O)oc2c1
outcome [9]: inactive
outcome [10]: inactive

O[Si](c1ccccc1)(c1ccccc1)c1ccccc1
outcome [9]: inactive

CN(C)Cc1ccccc1O
outcome [9]: inactive
outcome [10]: inactive
